The list is not random: actives were taken first. Their share in the collection is about 2.9%.
PAFAH2 inh = inhibitors of human PAFAH2; Q99487; recombinant PAFAH2, FP-rhodamine activity probe, fluorescence polarization; inhibition, % at 3.39 µM; 340,000 tested, 0.99% active; AID 492956;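 active means inhibition above the mean over all tested compounds plus 3 SD, cut at about 30% in these data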;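 further: inhibitors block probe labeling of enzyme so polarization drops; 0% = enzyme with DMSO and 100% = wells lacking PAFAH2 protein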
rCAG binder = binds r(CAG) RNA repeats. inhibition, % at 3 µM. r(CAG) RNA repeat, TO-PRO-1 dye displacement fluorescence. 370,000 tested, 1.3% active;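 active means inhibition above the plate cutoff, the mean of all test compounds on that plate plus 3 SD, cut at about 35% in these data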;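 further: 0% = DMSO alone and 100% = 100 µM mitoxantrone as full dye displacement; higher means more dye released from RNA so lower well fluorescence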
PAFAH1B3 inh = blocks human PAF acetylhydrolase 1B catalytic subunit 3. recombinant PAFAH1B3, FP-rhodamine probe, fluorescence polarization. inhibition, % at 3.39 µM. 340,000 tested, 0.28% active;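 active means inhibition above the screen-wide average of all tested compounds plus 3 SD, cut at about 25% in these data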;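 further: 0% = enzyme with DMSO only and 100% = wells lacking PAFAH1B3 protein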
ZTA DNA inh = ZTA (EBV) inhibition in EBNA-1 counter-screen. P03206. ZTA-DNA binding, fluorescence polarization. inhibition, % at 11 µM. 320,000 tested, 0.15% active; in the data active means inhibition above about 33%
Target sequence (P03206 whole entry, looked up): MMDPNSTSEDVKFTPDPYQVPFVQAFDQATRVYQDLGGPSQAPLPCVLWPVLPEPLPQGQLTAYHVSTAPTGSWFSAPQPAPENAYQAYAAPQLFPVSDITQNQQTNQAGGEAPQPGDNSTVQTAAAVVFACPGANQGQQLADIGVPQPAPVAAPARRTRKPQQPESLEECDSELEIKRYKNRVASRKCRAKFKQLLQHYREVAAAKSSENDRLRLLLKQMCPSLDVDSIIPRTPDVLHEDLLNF
EBNA-1 inh = blocks EBNA-1 binding to DNA. EBNA-1 DNA binding, fluorescence polarization. inhibition, % at 14.8 µM. 300,000 tested, 0.34% active. AID 1950; in the data active means inhibition above about 28%
PAFAH1B2 inh = inhibitors of human PAFAH1B2; 340,000 tested, 1.2% active; recombinant PAFAH1B2, FP-rhodamine activity probe, fluorescence polarization; inhibition, % at 3.39 µM; AID 492953; P68402;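 active means inhibition above the mean of all tested compounds plus 3 SD, cut at about 24% in these data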;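 further: 0% = enzyme with DMSO and 100% = wells lacking PAFAH1B2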
Target sequence (P68402 whole entry, looked up): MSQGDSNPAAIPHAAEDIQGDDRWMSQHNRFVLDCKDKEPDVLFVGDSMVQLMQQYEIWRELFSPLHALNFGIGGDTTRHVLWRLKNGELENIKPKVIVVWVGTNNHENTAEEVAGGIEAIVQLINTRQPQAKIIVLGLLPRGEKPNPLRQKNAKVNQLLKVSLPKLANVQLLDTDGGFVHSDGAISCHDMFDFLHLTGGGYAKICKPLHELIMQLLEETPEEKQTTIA
rCAG bind conf = r(CAG) RNA repeat binding, confirmation; shares compounds with rCAG binder; TO-PRO-1 dye displacement fluorescence; inhibition, % at 3 µM; 4,300 tested, 70% active;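 active means inhibition above a per-plate cutoff, the mean inhibition of sample wells plus 3 SD, cut at about 35% in these data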;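 further: loss of TO-PRO-1 fluorescence as compound displaces dye from 1x1 AA loop RNA; 0% = DMSO only wells and 100% = 100 µM mitoxantrone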
dCAG dye counter = disrupts DNA CAG TO-PRO-1 complex, flagging rCAG hits | shares compounds with rCAG binder | d(CAG) DNA oligo TO-PRO-1 dye displacement, fluorescence | inhibition, % at 3 µM | 4,300 tested, 94% active;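 active means inhibition above its plate's cutoff, the mean test-well inhibition plus 3 SD, cut at about 4.8% in these data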;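 further: 0% = DNA dye mix with DMSO and 100% = 100 µM mitoxantrone; hits displace the dye from DNA and so lower well fluorescence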
DNA CAG DR = disrupts DNA CAG TO-PRO-1 complex in dose response; shares compounds with rCAG binder; DNA CAG/GTC duplex TO-PRO-1 dye displacement fluorescence; IC50, µM; 250 tested, 20% active; AID 686960; in the data active means IC50 below about 10 µM
* hit, by the source's call; . = not tested or not shown.

SMILES	PAFAH2 inh	rCAG binder	PAFAH1B3 inh	ZTA DNA inh	EBNA-1 inh	PAFAH1B2 inh	rCAG bind conf	dCAG dye counter	others
Cc1ccc(C2C(C#N)=C(N)Oc3n[nH]c(-c4ccccc4)c32)o1 (stereo not drawn)	25	41*	12	-17	1	10	40*	20*
COc1cc(C(=O)C(=O)N2CCN(c3ccccc3)CC2)cc2ccccc12	.	10	.	.	.	.	.	.
CCOC(=O)[C@@]12CN(C(=O)OC(C)(C)C)CC=C1N(Cc1ccc(OC)cc1)C(=O)[C@H]2CC(=O)N1CCN(C(=O)c2ccco2)CC1	.	1	.	.	.	.	.	.
C(=NN=C1c2ccccc2-c2ccccc21)c1c[nH]c2ccccc12	-8	35*	5	.	.	-2	39*	20*
CC(=O)NS(=O)(=O)c1ccc(NC(=O)/C=C/c2cn(-c3ccccc3)nc2-c2ccccc2)cc1	-67	87*	-28	14	2	-25	86*	66*
COC(=O)/C=C1\OCc2cccc(C)c21	.	1	.	.	.	.	.	.
COc1ccccc1/C=N/NC(=O)c1cccc(OC(F)(F)C(F)F)c1	-4	-4	0	-7	-14	-1	.	.
NS(=O)(=O)c1ccc(-c2ccc(/C=C3\SC(=S)N(C4CCS(=O)(=O)C4)C3=O)o2)cc1 (stereo not drawn)	5	35*	5	0	-16	5	19	14*
Cc1c(Cl)cccc1NC(=O)CSc1sc2c(O)cc(=O)[nH]c2c1C#N	-1	39*	4	7	-6	8	16	5.8*
COc1ccccc1N1CSC2=C(C#N)C(c3ccc(SC)cc3)CC(=O)N2C1 (stereo not drawn)	7	40*	4	-5	-5	4	47*	19*
C=CCN=c1scc(-c2ccco2)n1/N=C/c1ccc(O)c(O)c1O	7	44*	6	1	4	-1	59*	29*
O=C(NC1CCN(Cc2ccccc2)CC1)c1cccc(S(=O)(=O)Nc2cc(C(F)(F)F)ccc2Cl)c1	-6	64*	14	6	3	1	55*	17*
CC(Nc1nc(=S)nc(Nc2ccc(F)cc2)[nH]1)c1ccccc1 (stereo not drawn)	-3	68*	10	8	-10	10	10	12*
COc1cc(C2C(=O)c3ccccc3C2=O)ccc1O	5	13	9	0	-12	2	.	.
CC1(C(=O)NS(=O)(=O)c2ccc3c(c2)CCO3)CCN1C(=O)Cc1ccc(-c2ccccc2)cc1 (stereo not drawn)	.	47*	.	.	.	.	70*	27*	DNA CAG DR=>30
COC(=O)CNC(=O)COC(=O)c1ccc(OC)c([N+](=O)[O-])c1	-6	2	10	-1	3	3	.	.
CSCCC(C(=O)NC1CCCC1)n1c(C2CC2)nc2ccccc21 (stereo not drawn)	.	0	.	.	.	.	.	.
Cc1ccccc1-c1cc(=O)c2c(O)cccc2o1	-1	-2	7	2	8	-1	.	.
CC(C)(C)C(=O)Nc1sc(-c2ccccc2)cc1C(=O)O	1	18	-3	1	2	9	.	.
CCOc1cc(/C=C2/SC(=O)N(CC(=O)N3CCc4ccccc4C3)C2=O)ccc1OCC(=O)O	-2	57*	2	5	-3	-8	60*	21*
N#Cc1ccc(CC(=O)c2ccccc2)[nH]c1=O	4	35*	12	.	.	10	14	4
CC(C)CNS(=O)(=O)/C=C/c1ccccc1CNC(=O)OC(C)(C)C	.	0	.	.	.	.	.	.
Cc1cccc(NC(=O)c2cccc(S(=O)(=O)Nc3ccccc3C(=O)O)c2)c1	-9	52*	6	-9	5	1	32	7.5*
COc1ccccc1/C=C/C=C1N=C(/C=C/c2ccc(Cl)cc2)OC/1=O	-9	54*	-22	1	11	-16	37*	10*
Cc1ccc2c(=O)cc(C(=O)Nc3ccc(S(=O)(=O)Nc4onc(C)c4C)cc3)oc2c1	-4	61*	3	-12	-12	5	37*	11*
SMILES	PAFAH2 inh	rCAG binder	PAFAH1B3 inh	ZTA DNA inh	EBNA-1 inh	PAFAH1B2 inh	rCAG bind conf	dCAG dye counter	others
Cc1ccc(F)c(S(=O)(=O)NC(=O)C2(C)CCN2C(=O)CC(c2ccccc2)c2ccccc2)c1 (stereo not drawn)	.	49*	.	.	.	.	43*	12*
O=S(=O)(Nc1cccc(S(=O)(=O)N2CCCCC2)c1)c1ccc(Cl)s1	0	46*	-2	.	.	12	35*	12*
Cc1ccc(-c2nc3ccc(Cl)cn3c2Cc2cccc(F)c2)cc1	.	38*	.	.	.	.	3	3
CC(C)(C)N(Cc1cn(CC2CCCCC2)nn1)S(=O)(=O)c1ccc(F)cc1Br	.	-2	.	.	.	.	.	.
Nc1[nH]c2cc(Cl)ccc2c1C(=O)NCCc1ccc(Cl)cc1	.	8	.	.	.	.	.	.
CCOC(=O)CC[C@@]1(C(=O)OCC)C[C@@H](CC(=O)NCc2cccc3ccccc23)C(=O)N2CCCC=C21	.	3	.	.	.	.	.	.
COC(=O)CNC(=O)COC(=O)/C=C/c1ccc(F)cc1	-2	2	0	15	7	-2	.	.
COc1cccc(-c2csc(NC(=O)Nc3ccccc3)n2)c1	-13	54*	12	1	5	8	29	25*
O=C(c1c(O)cc(O)cc1O)C1c2c(cc(O)c3c2O[C@H](c2ccc(O)cc2)[C@@H](O)C3)OC1c1ccc(O)cc1 (stereo partly drawn)	-3	37*	10	4	.	14	45*	16*
COc1cc(/C=C/C(=O)O)cc(S(=O)(=O)Nc2ccc3cn[nH]c3c2)c1OC	18	3	8	4	.	-6	.	.
O=C(O)c1ccc(N2C(=O)CC(SC(=NCc3ccc4c(c3)OCO4)Nc3ccc(F)cc3)C2=O)cc1 (stereo not drawn)	-2	77*	-2	2	0	2	73*	33*	DNA CAG DR=>30
Cc1ccc(-n2c(SCC(=O)Nc3ccc(S(=O)(=O)Nc4cc(C)nc(C)n4)cc3)nnc2-c2cccs2)cc1	.	43*	.	.	.	.	42*	11*
Cc1ccc(C(=O)Nc2ccc3c(c2)OCO3)cc1S(=O)(=O)N1CCOCC1	4	-2	-3	16	-10	2	.	.
NC(=NCCc1c[nH]c2ccccc12)NC(=O)OCc1ccccc1	.	2	.	.	.	.	.	.
Cc1cccc2sc(NNC(=O)c3ccc(S(=O)(=O)N4CC(C)CC(C)C4)cc3)nc12 (stereo not drawn)	3	66*	10	10	0	8	63*	30*

Compound activity deposited in PubChem BioAssay by The Scripps Research Institute Molecular Screening Center.
